From PubChem BioAssay (Tox21) come the findings set out here.

Experiment [1] is described as follows: qHTS assay to identify small molecule HDAC inhibitors - cell viability counter screen (AID 1259365). Note: series mostly up to about 92 µM; nearly all actives have a fitted effect of over 50% in size. The procedure, abridged:
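CellTiter-Glo luminescence (30 min, room temperature) reported viability after a 2 h compound exposure at 37 C. Cells: wild-type HCT-116, 1,500 per well, seeded the night before.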

A short description of experiment [2]: qHTS assay to identify small molecule agonists of the sonic hedgehog signaling (Shh) pathway - cell viability counter screen (AID 1259366). Note: nearly all actives have a fitted effect of over 50% in size. The procedure, abridged:
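Cytotoxicity counter screen: CellTiter-Fluor reagent added after 23 h compound exposure, then 1 h at 37C and fluorescence read. Cells were 3T3 Gli1-Luc, seeded 2,000 per well and dosed 4 h post-plating.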

Experiment [3] can be described thus: qHTS assay to identify small molecule antagonists of the sonic hedgehog signaling (Shh) pathway - cell viability counter screen (AID 1259367). Note: nearly all actives have a fitted effect of over 55% in size. In a few lines:
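Cytotoxicity was assessed in parallel with Shh reporter activity by measuring live-cell protease fluorescence (CellTiter-Fluor) in NIH/3T3 cells stably carrying Gli1-Luc, treated with compound under conditioned medium stimulation for 23 hr plus 1 hr reagent incubation.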

A short description of experiment [4]: qHTS assay to identify small molecule agonists of the sonic hedgehog signaling (Shh) pathway (AID 1259368; calls by dose curve;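 note: NIH/3T3-derived 3T3Gli1-Luc cells carrying a stable Gli1-driven firefly luciferase reporter; series mostly up to about 92 µM; nearly all actives have a fitted effect of over 15% in size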). The procedure, abridged: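 Stable NIH/3T3 Gli1-Luc reporter clone; 24 hr cpd exposure after a 4 hr settling period; luminescence endpoint.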
Experiment [5] in a line: qHTS assay to identify small molecule antagonists of the sonic hedgehog signaling (Shh) pathway (AID 1259369; calls by dose curve; note: nearly all actives have a fitted effect of over 45% in size). In a few lines: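 Gli1 transcriptional reporter (firefly Luc) in NIH/3T3 background, conditioned-medium activated. 24hr exposure, luminescence endpoint.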
The target of experiment [6] is Estrogen receptor beta (Homo sapiens) (UniProt Q92731). As to the kind of experiment: qHTS assay to identify small molecule agonists of the estrogen receptor beta (ER-beta) signaling pathway (AID 1259377; active = well fitted activation curve with a large enough effect in the signal ratio in the repeat runs, not every such curve was filed as active; the % refers to the signal ratio; note: potency is the fitted concentration of half-maximal effect). The procedure, abridged: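 Ratiometric beta-lactamase FRET read-out came after 2 h substrate loading at room temperature. It followed 16 h compound treatment at 37C of GripTite HEK293T cells carrying a UAS-bla reporter, plated in 2% charcoal-stripped FBS medium.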
Chain of Estrogen receptor beta (Homo sapiens) (Q92731 whole entry, looked up): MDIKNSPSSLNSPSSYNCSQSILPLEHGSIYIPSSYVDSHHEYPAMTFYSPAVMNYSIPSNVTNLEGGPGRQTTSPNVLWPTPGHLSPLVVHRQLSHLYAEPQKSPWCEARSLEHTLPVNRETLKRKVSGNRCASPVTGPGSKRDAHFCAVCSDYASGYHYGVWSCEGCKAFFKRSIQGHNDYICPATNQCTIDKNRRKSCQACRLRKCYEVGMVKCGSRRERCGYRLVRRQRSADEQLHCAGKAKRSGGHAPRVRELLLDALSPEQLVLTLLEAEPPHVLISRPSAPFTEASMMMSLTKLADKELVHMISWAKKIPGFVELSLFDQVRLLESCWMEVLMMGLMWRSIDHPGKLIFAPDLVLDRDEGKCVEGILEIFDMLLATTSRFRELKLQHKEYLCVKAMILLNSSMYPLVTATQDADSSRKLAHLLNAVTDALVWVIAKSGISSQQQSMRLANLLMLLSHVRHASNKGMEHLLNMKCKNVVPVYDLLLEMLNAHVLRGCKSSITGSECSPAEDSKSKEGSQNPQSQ

The target is the same in experiment [7]. The experiment is described as follows: qHTS assay to identify small molecule antagonists of the estrogen receptor beta (ER-beta) signaling pathway (AID 1259378; active = well fitted inhibition curve with a large enough effect in the signal ratio in the repeat runs, not every such curve was filed as active; the % refers to the signal ratio). The procedure, abridged:
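ER-beta-UAS-bla HEK293T (GripTite) cells in 2% charcoal-stripped FBS medium were preincubated 6 hr at 37C, dosed with compound, then stimulated with 1 nM E2 (final) for 16 hr; beta-lactamase reporter read by B/G FRET fluorescence after 2 hr substrate loading.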

Experiment [8] can be described thus: qHTS assay to identify small molecule agonists of the androgen receptor (AR) signaling pathway in the presence of an antagonist - cell viability counter screen (AID 1259379).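 Note: MDA-kb2 human breast cancer cells carrying an MMTV luciferase reporter; series mostly up to about 92 µM; nearly all actives have a fitted effect of over 25% in size.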 The procedure, abridged:
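Counter screen for cell viability run in parallel with the AR agonist-mode luciferase assay. MDA-kb2 cells were co-treated with nilutamide (3.0uM final) and compounds, then incubated 16 hr at 37C, and CellTiter-Fluor fluorescence was measured.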

Experiment [9] in a line: qHTS assay to identify small molecule agonists of the estrogen receptor beta (ER-beta) signaling pathway - cell viability counter screen (AID 1259380). Note: nearly all actives have a fitted effect of over 30% in size. The procedure, abridged:
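In this qHTS counter screen, HEK293T cells carrying an ER-beta/UAS beta-lactamase reporter, grown in 2% charcoal-stripped FBS, received compound for 16 hr; ATP-based CellTiter-Glo luminescence was then read after 30 min at room temperature.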

Experiment [10] has as its target Androgen receptor (Homo sapiens) (UniProt P10275). As to the kind of experiment: qHTS assay to identify small molecule agonists of the androgen receptor (AR) signaling pathway in the presence of an antagonist (AID 1259381; calls by dose curve; note: nearly all actives have a fitted effect of over 15% in size). The procedure, abridged: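 AR antagonist background: nilutamide 3.0uM final. Cell line: MDA-kb2, MMTV-driven luciferase, responsive to both AR and GR. Exposure 16hr, 37C, no CO2; ONE-Glo luminescence.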

A number with no mark means an inactive call. Records with an inconclusive call do not appear. Activity calls are given as the source filed them. Unless noted, calls come from the whole dose curve; as a rule, active = well fitted curve in the direction sought with a large enough effect in the repeat runs; inconclusive = weak or mixed curves; inactive = no such curve, though single readings can be large; an effect the other way counts as inactive or inconclusive.

Chain of Androgen receptor (Homo sapiens) (P10275 whole entry, looked up): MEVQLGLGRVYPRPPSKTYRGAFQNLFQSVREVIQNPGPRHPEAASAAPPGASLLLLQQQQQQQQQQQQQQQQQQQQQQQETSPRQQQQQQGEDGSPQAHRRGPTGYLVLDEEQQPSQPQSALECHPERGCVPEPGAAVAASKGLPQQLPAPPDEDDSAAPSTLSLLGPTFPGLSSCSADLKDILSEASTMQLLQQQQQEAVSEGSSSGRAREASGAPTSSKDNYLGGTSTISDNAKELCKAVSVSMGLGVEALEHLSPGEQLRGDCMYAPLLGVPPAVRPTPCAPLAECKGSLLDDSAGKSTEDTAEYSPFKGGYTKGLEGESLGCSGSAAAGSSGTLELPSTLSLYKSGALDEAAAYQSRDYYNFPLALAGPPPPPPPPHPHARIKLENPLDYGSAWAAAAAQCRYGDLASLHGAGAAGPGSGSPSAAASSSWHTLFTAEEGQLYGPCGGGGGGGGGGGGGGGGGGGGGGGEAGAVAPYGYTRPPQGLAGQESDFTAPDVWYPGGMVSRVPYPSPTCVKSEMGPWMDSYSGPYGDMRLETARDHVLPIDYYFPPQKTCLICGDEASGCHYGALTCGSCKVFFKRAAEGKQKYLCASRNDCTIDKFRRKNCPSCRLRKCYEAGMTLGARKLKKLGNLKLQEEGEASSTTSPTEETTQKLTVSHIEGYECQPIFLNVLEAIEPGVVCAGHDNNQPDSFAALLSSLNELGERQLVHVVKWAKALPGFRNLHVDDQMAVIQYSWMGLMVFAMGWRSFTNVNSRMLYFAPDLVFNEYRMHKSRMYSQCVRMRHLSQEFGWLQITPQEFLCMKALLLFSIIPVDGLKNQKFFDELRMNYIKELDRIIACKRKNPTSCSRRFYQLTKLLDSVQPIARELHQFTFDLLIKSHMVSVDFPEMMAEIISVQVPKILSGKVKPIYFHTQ

As to `O=C1OC(=O)c2ccccc21`, the outcome in experiment [1], in experiment [4], in experiment [7] and in experiment [9] was inactive. In addition, the Potency result in [2], in experiment [3], in [5], in experiment [6] and in experiment [8] was “inactive” throughout.
As for `F[Si-2](F)(F)(F)(F)F`, the outcome in experiment [1], in experiment [4] and in experiment [7] was inactive. The Potency result in [2], in experiment [3], in experiment [5], in [6] and in experiment [8] was “inactive” in each case.
`Nc1ccc(S(=O)(=O)NC(=O)c2ccccc2)cc1`: the molecule was classed as inactive in [1], in experiment [4], in [7] and in experiment [9]. The Potency result in experiment [2], in [3], in [5], in experiment [6] and in experiment [8] was “inactive” each time.
Consider `CCN(Cc1cccc(S(=O)(=O)O)c1)c1ccccc1`, for which the result in experiment [1], in experiment [4], in experiment [7] and in experiment [9] was inactive. The Potency entry in experiment [2], in experiment [3], in experiment [5], in experiment [6] and in [8] was “inactive” in each case.
`CC(C)COC(=O)CC(C(=O)OCC(C)C)S(=O)(=O)O` (configuration not stated): the result in experiment [1], in experiment [4], in [7] and in [9] was inactive. For the same molecule, the Potency result in experiment [2], in experiment [3], in experiment [5], in [6] and in experiment [8] was “inactive” each time.
In the case of `C[C@H](CCC(=O)NCC(=O)O)[C@H]1CC[C@H]2[C@@H]3[C@H](O)C[C@@H]4C[C@H](O)CC[C@]4(C)[C@H]3C[C@H](O)[C@]12C`, the outcome in [1], in experiment [4] and in experiment [7] was inactive. In addition, the Potency result in [2], in [3], in experiment [5], in [6] and in experiment [8] was “inactive” throughout.
In the case of `NCCc1ccn[nH]1`, the result in experiment [1], in [4], in experiment [7] and in experiment [9] was inactive. Also, the Potency entry in experiment [2], in [3], in [5], in experiment [6] and in experiment [8] was “inactive” in each case.
As for `Nc1ccc(C(=O)OCC(O)CO)cc1` (configuration not stated), the call in experiment [1], in experiment [4] and in experiment [7] was inactive. In addition, the Potency entry in experiment [2], in experiment [3], in experiment [5], in experiment [6] and in [8] was “inactive” each time.
With `COc1cc2c(Nc3ccc(Br)cc3F)ncnc2cc1OCC1CCN(C)CC1`, the call in [1], in [4], in [7] and in [9] was inactive. The Potency entry in experiment [2], in experiment [3], in experiment [5], in experiment [6] and in experiment [8] was “inactive” each time.
Take `CCOC(=O)CC#N`: the molecule was called inactive in experiment [1], in experiment [4], in experiment [7] and in [9]. In addition, the Potency result in [2], in [3], in experiment [5], in [6] and in experiment [8] was “inactive” each time.
`CC(C)COC(=O)/C=C/c1ccccc1`: the call in experiment [1], in experiment [4], in experiment [7] and in experiment [9] was inactive. The Potency entry in [2], in experiment [3], in [5], in experiment [6] and in experiment [8] was “inactive” throughout.
With `CCC(C)N` (configuration not stated), the molecule was called inactive in experiment [1], in [4], in experiment [7] and in [9]. Also, the Potency entry in [2], in [3], in experiment [5], in experiment [6] and in [8] was “inactive” throughout.
Consider `c1ccc(CNc2ncnc3nc[nH]c23)cc1`, for which the result in experiment [1], in experiment [4], in experiment [7] and in [9] was inactive. In addition, the Potency result in [2], in experiment [3], in experiment [5], in [6] and in experiment [8] was “inactive” throughout.
As for `CC(=O)OC(C)c1ccccc1` (configuration not stated), the molecule was called inactive in experiment [1], in experiment [4] and in experiment [7]. Besides, the Potency result in [2], in [3], in experiment [5] and in experiment [8] was “inactive” each time.
On to `CCCCC[Si](OCC)(OCC)OCC`, for which the outcome in [1], in experiment [4], in experiment [7] and in experiment [10] was inactive. The Potency entry in experiment [2], in experiment [3], in [5], in experiment [6] and in experiment [8] was “inactive” throughout.
Consider `CO[Si](CCCS)(OC)OC`, for which the result in experiment [1], in [4], in experiment [7] and in experiment [9] was inactive. For the same molecule, the Potency entry in [2], in experiment [3], in experiment [5], in experiment [6] and in experiment [8] was “inactive” each time.
Take `C=CCOc1cc(Cl)ccc1C(=O)NCCN(CC)CC`: the molecule was classed as inactive in [1], in experiment [4], in experiment [7] and in [9]. Also, the Potency result in [2], in experiment [3], in [5], in experiment [6] and in [8] was “inactive” throughout.
Take `O=C1c2ccccc2-c2ccccc21`: the call in experiment [1], in [4], in experiment [7], in experiment [9] and in experiment [10] was inactive. Also, the Potency result in experiment [2], in [3], in experiment [5], in experiment [6] and in experiment [8] was “inactive” throughout.
As for `COc1cc2c3cc1Oc1cc(ccc1O)C[C@@H]1c4c(cc(OC)c(O)c4Oc4ccc(cc4)C[C@@H]3N(C)CC2)CC[N+]1(C)C`, the molecule was called inactive in experiment [1] and in [4]. Further, the Potency entry in experiment [2], in experiment [3], in experiment [5] and in [8] was “inactive” in each case. In addition, the Potency in [6] was 26.6 µM (active).
Regarding `Cc1ccccc1OCC1CO1` (configuration not stated), the result in [1], in [4], in experiment [7] and in experiment [9] was inactive. The Potency entry in experiment [2], in experiment [3], in experiment [5], in experiment [6] and in [8] was “inactive” in each case.
For `O=C(COCCOCCOCC(=O)Nc1c(I)cc(I)c(C(=O)O)c1I)Nc1c(I)cc(I)c(C(=O)O)c1I`, the outcome in [1], in [4], in experiment [7] and in experiment [9] was inactive. For the same molecule, the Potency entry in experiment [2], in experiment [3], in [5], in experiment [6] and in experiment [8] was “inactive” each time.
Regarding `CCCCCCCCCCCCCC(=O)OC`, the result in experiment [1], in experiment [4], in experiment [7], in [9] and in [10] was inactive. In addition, the Potency entry in experiment [2], in experiment [3], in experiment [5], in experiment [6] and in [8] was “inactive” in each case.
`CC(CC(=O)O)CC(C)(C)C` (configuration not stated): the call in [1], in experiment [4], in experiment [7] and in experiment [9] was inactive. For the same molecule, the Potency entry in experiment [2], in experiment [3], in [5], in [6] and in experiment [8] was “inactive” in each case.
Turning to `Nc1nc(=O)n([C@@H]2O[C@H](CO)[C@@H](O)[C@@H]2F)cc1I`, the molecule was classed as inactive in experiment [1], in experiment [4] and in experiment [9]. Further, the Potency result in [2], in experiment [3], in experiment [5], in [6] and in experiment [8] was “inactive” each time.
On to `COCC(=O)Nc1c(I)c(C(=O)NCC(O)CO)c(I)c(C(=O)N(C)CC(O)CO)c1I` (configuration not stated), for which the call in [1], in experiment [4], in experiment [7], in experiment [9] and in experiment [10] was inactive. For the same molecule, the Potency entry in [2], in experiment [3], in [5], in [6] and in [8] was “inactive” each time.
For `CC(C)CCCCCCOC(=O)C1CCCCC1C(=O)OCCCCCCC(C)C` (configuration not stated), the result in experiment [1], in experiment [4] and in [7] was inactive. In addition, the Potency result in experiment [2], in experiment [3], in experiment [5] and in experiment [8] was “inactive” each time.
As for `CC(=O)N1CCN(c2ccc(O)cc2)CC1`, the outcome in [1], in experiment [4], in [7], in [9] and in experiment [10] was inactive. For the same molecule, the Potency entry in experiment [2], in [3], in experiment [5], in experiment [6] and in experiment [8] was “inactive” in each case.
